Data on 34 compounds can be found in PubChem BioAssay (NCATS).

Test [1] deals with Aldehyde dehydrogenase, mitochondrial (Homo sapiens) (UniProt P05091). Kind of test: qHTS for Inhibitors of the Aldehyde Dehydrogenase Family (ALDH2) Primary screen (AID 2061308). Also: nearly all actives have a fitted effect of over 55% in size. For orientation: qHTS replaces the single test concentration by a dilution series.
For test [2], the target named is Retinaldehyde dehydrogenase 3 (Homo sapiens) (UniProt P47895). Kind of test: qHTS for Inhibitors of the Aldehyde Dehydrogenase Family (ALDH1A3) Primary screen (AID 2061315).

Inconclusive results are not listed. A call without a number means that no potency is given here. The source made the active and inactive calls. Calls follow the shape of the dose curve; as a rule, active = well fitted curve in the direction sought with a large enough effect; inconclusive = small, poorly fitted or top-dose-only effect, or another doubt; inactive = no such curve, though single readings can be large; an effect the other way counts as inactive or inconclusive.

For `Cc1cc(NS(=O)(=O)C2CCN(C(=O)Cc3ccc(Cl)c(Cl)c3)CC2)no1`, the Potency entry in test [1] and in test [2] was “inactive” each time.
As to `Cc1ccc(-c2cc(C(=O)N(C)c3ccccc3)c3ccccc3n2)cc1C`, the Potency entry in test [1] and in test [2] was “inactive” in each case.
As to `C[C@H](Oc1cc(-n2cnc3ccc(CN4CCN(C)CC4)cc32)sc1C(N)=O)c1ccccc1C(F)(F)F`, the Potency result in test [1] and in test [2] was “inactive” each time.
As to `Cc1cc(N[S+](=O)([O-])c2cc3c(cc2Cl)CCC(=O)N3)ccc1Br`, the Potency result in test [1] and in test [2] was “inactive” throughout.
For `O=[S+]([O-])(NC[C@H]1CCC[C@H](CN[S+](=O)([O-])c2c(F)cccc2F)C1)c1ccc2c(c1)OCCO2`, the Potency entry in test [1] and in test [2] was “inactive” each time.
As to `O=C(Cn1nc(C2CCCCC2)ccc1=O)NCCc1ccccc1`, the Potency result in test [1] and in test [2] was “inactive” throughout.
In the case of `O=S(=O)(Nc1cccc2cccnc12)c1ccc(Br)cc1`, the Potency entry in test [1] and in test [2] was “inactive” throughout.
Turning to `O=C1CCCC2=C1C(c1[nH]ncc1Cl)N=C(Nc1nc3cc([S+](=O)([O-])N4CCOCC4)ccc3o1)N2` (stereo not drawn), the Potency result in test [1] and in test [2] was “inactive” each time.
For the compound `c1coc(CNc2nc(-c3cccs3)nc3ccccc23)c1`, the Potency entry in test [1] and in test [2] was “inactive” each time.
For the compound `O=C(NCCc1nc2ccccc2n1CCO)C1CCCCC1`, the Potency entry in test [1] and in test [2] was “inactive” in each case.
With `N#Cc1no[n+]([O-])c1-c1ccccc1`, the Potency entry in test [1] and in test [2] was “inactive” throughout.
On to `O=C(Nc1nc(-c2ccccc2)cs1)c1ccccc1Cl`, for which the Potency entry in test [1] and in test [2] was “inactive” in each case.
For the compound `O=c1[nH]c(CCl)nc2sc3c(c12)CCCC3`, the Potency entry in test [1] and in test [2] was “inactive” each time.
As to `Cc1cc(N2C(=O)c3ccccc3C2=O)no1`, the Potency result in test [1] and in test [2] was “inactive” throughout.
Turning to `COc1cnccc1-c1nc(Nc2ccc(F)c(F)c2)c2ccccc2n1`, the Potency entry in test [1] and in test [2] was “inactive” in each case.
On to `CCN(CC)CCn1c(-c2ccccc2)nc2c(NCc3ccccc3)nc(C)nc21`, for which the Potency result in test [1] and in test [2] was “inactive” each time.
Consider `Cc1ccc(NS(=O)(=O)c2cc3c(cc2Br)NC(=O)CO3)cc1C`, for which the Potency result in test [1] and in test [2] was “inactive” each time.
In the case of `Cc1ccc(S(=O)(=O)Nc2ccccc2C(=O)Nc2ncc(-c3ccccc3)s2)cc1`, the Potency result in test [1] and in test [2] was “inactive” each time.
For the compound `O=S(=O)(c1ccc2c(c1)OCCO2)N1CCN(S(=O)(=O)c2ccccc2F)CC1`, the Potency entry in test [1] and in test [2] was “inactive” in each case.
On to `Cc1c(Br)cc(F)c([S+](=O)([O-])N2CCN([S+](=O)([O-])c3ccc4c(c3)OCCO4)CC2)c1F`, for which the Potency result in test [1] and in test [2] was “inactive” throughout.
As for `O=S(=O)(Nc1nc(CN2CCOCC2)nc2sc3c(c12)CCC3)c1ccc2c(c1)OCCO2`, the Potency entry in test [1] and in test [2] was “inactive” each time.
As to `Cc1ccc(OCCn2c(CCNC(=O)c3cccc4ccccc34)nc3ccccc32)cc1`, the Potency result in test [1] and in test [2] was “inactive” throughout.
`Cc1cc2c(s1)c1cnn(Cc3ccc(Cl)c(F)c3)c(=O)c1n2C`: the Potency result in test [1] and in test [2] was “inactive” each time.
For the compound `Cc1nc(NC2CCCCC2)c2nc(-c3ccccc3)n(CCN3CCCCC3)c2n1`, the Potency result in test [1] and in test [2] was “inactive” each time.
As to `Cc1cc(NS(=O)(=O)c2ccc(NC(=O)Cc3cccc4ccccc34)cc2)no1`, the Potency entry in test [1] and in test [2] was “inactive” throughout.
In the case of `CC(C)c1ccccc1-c1nc(NCc2ccc(-c3cccnc3)cc2)c2[nH]cnc2n1`, the Potency entry in test [1] and in test [2] was “inactive” in each case.
Turning to `O=C(CCCc1ccccc1)NC(c1ccco1)c1cc(Cl)c2cccnc2c1O` (stereo not drawn), the Potency result in test [1] and in test [2] was “inactive” in each case.
With `Cn1c2cc(B(O)O)sc2c2cnn(Cc3ccc(F)cc3F)c(=O)c21`, the Potency entry in test [1] and in test [2] was “inactive” throughout.
Turning to `CN(C(=O)Nc1ccc2ccccc2c1)c1nnc(-c2ccncc2)s1`, the Potency entry in test [1] and in test [2] was “inactive” in each case.
`O=C(Nc1nnc(-c2ccco2)o1)c1ccc(Cl)cc1`: the Potency result in test [1] and in test [2] was “inactive” each time.
As for `Cn1c2cc(B(O)O)sc2c2cnn(Cc3c(F)cccc3Cl)c(=O)c21`, the Potency entry in test [1] and in test [2] was “inactive” each time.
Take `CCN(CC)CCCC(C)n1c(-c2ccccc2)nc2c(NCCOC)nc(C)nc21` (stereo not drawn): the Potency entry in test [1] and in test [2] was “inactive” throughout.
Regarding `Cc1cc(C)n2ncc(C(=O)Nc3ccc(S(C)(=O)=O)cc3)c2n1`, the Potency result in test [1] and in test [2] was “inactive” in each case.
As to `Cc1ccc(S(=O)(=O)N2CCN(c3nc(-c4ccco4)nc4ccccc34)CC2)cc1`, the Potency result in test [1] and in test [2] was “inactive” each time.
